Experimental data as given in publication PMC8384837, “Expanding the binding specificity for RNA recognition by a PUF domain”.

What follows are sequences tested against PUM1 PUF domain R4-PYT (Homo sapiens, UniProt Q14671 828-1176, N971P;H972Y;Q975T) (assay: yeast three-hybrid, YBZ-1, SC-Leu-His + 0.5 mM 3-AT, 4 days). Conditions: tags: N-Gal4 AD-HA kept; label: inside an RPR1-promoter hybrid RNA with tandem MS2 sites; ssRNA.
In short: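 The interaction score is the logarithmic change in variant frequency from input to selection. It uses log2, with a pseudocount of 1 for absent variants, and frequencies came from PCR-amplified, Illumina-sequenced repeat regions. The libraries were Pumilio-1 PUF domains randomized at the three base-contacting residues per repeat, co-expressed with matching RNA elements in strain YBZ-1 (LexA–MS2 coat fusion, HIS3 reporter). Plating lasted four days on SC-Leu (input) or SC-Leu-His + 0.5 mM 3-AT (selection).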

Point of comparison: “GGCUAGAACUAGUGGAUCCCCCGGCGCCCGGCGGCUCGAGCCCGGGUAAGUGUAAAUAGUCUGCAUGCCGCCGGGCGCCAUGCCUGCAGGUCGACUCUAGAAAACAUG”, binding signal 4.57 log2 enrichment (interaction score). Against it:
- GGCUAGAACUAGUGGAUCCCCCGGCGCCCGGCGGCUCGAGCCCGGGUAAGUGUACAUAGUCUGCAUGCCGCCGGGCGCCAUGCCUGCAGGUCGACUCUAGAAAACAUG — higher, 6.02 log2 enrichment (interaction score)
- GGCUAGAACUAGUGGAUCCCCCGGCGCCCGGCGGCUCGAGCCCGGGUAAGUGUAUAUAGUCUGCAUGCCGCCGGGCGCCAUGCCUGCAGGUCGACUCUAGAAAACAUG — higher, 7.53 log2 enrichment (interaction score)
